Source: PubChem
KB-3-1 cytotox: kills parental KB-3-1 adenocarcinoma cells; AID 1347075; actives 1.4% (n = 400,000); KB-3-1 viability, CellTiter-Glo ATP luminescence, 72 h; Potency, µM (titrated, usually from 46.1 µM), actives largely listed as cytotoxic; note: nearly all actives have a fitted effect of over 60% in size
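Parental KB-3-1 viability, qHTS format: 72 h compound exposure, 37 °C; CellTiter-Glo; media-only wells and DMSO plates as controls; concentration-effect fits on corrected data.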
HT1080 IDH1KD tx: toxicity to HT-1080 IDH1 knockdown cells (counter line); AID 686971; Potency, µM (series often up to 46.1 µM), usual class: cytotoxic; HT-1080 IDH1 knockdown viability, ATP luminescence, 48 h; actives 2% (n = 360,000)
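CellTiter-Glo luminescence after 48 h compound exposure at 37 degrees C of IDH1-knockdown HT-1080 cells in 5% FBS RPMI. %Activity scaled between DMSO wells and cell-free media wells, with curves fitted and assigned curve classes.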
KB-V1 MDR tox: kills drug-selected multidrug resistant KB-V1 cells; AID 1347076; actives 3.4% (n = 400,000); Potency, µM (titrated, usually from 46.1 µM), hits mostly cytotoxic; KB-V1 MDR cells viability, CellTiter-Glo, 72 h; note: nearly all actives have a fitted effect of over 60% in size
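Following 72 h at 37 degrees C with compound, KB-V1 cell viability was read by CellTiter-Glo luminescence, medium being phenol-red-free DMEM plus 10% FBS; concentration-response parameters came from normalized, curve-fitted qHTS data.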
ATXN viability: cell viability loss in ATXN counter-screen. S2 cells (HEK-293 line with an ATXN2-luciferase reporter) viability, CellTiter-Fluor protease fluorescence, 24 h. Potency, µM (top dose mostly 56.7 µM), actives largely listed as cytotoxic. actives 0.49% (n = 400,000); note: nearly all actives have a fitted effect of over 40% in size
HT1080-NT tox: kills 2HG-producing HT-1080-NT fibrosarcoma cells; HT-1080-NT fibrosarcoma viability, CellTiter-Glo ATP luminescence, 48 h; AID 686970; actives 1.6% (n = 360,000); Potency, µM (doses to about 46.1 µM), hits mostly cytotoxic;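 note: NT is the 2HG producing partner of a matched IDH1 knockdown line; nearly all actives have a fitted effect of over 55% in size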
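Compounds were tested in concentration-response format on HT-1080-NT cells for 48 hours at 37 degrees C. Cell viability came from CellTiter-Glo luminescence; curves were classified by r2, response magnitude and activity.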
ATXN2 expr inh: ATXN2 expression inhibition; HEK-293 ATXN2-luciferase reporter, luminescence, 24 h; actives 0.72% (n = 360,000); AID 1745845; Potency, µM (series often up to 57 µM), hits mostly inhibitors; note: nearly all actives have a fitted effect of over 55% in size
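ATXN2-luciferase reporter cells (luciferase flanked by upstream and downstream ATXN2 gene portions) were treated 24 h at 37 °C with compounds at up to 57 uM. SteadyGlo luminescence gave expression; GF-AFC fluorescence gave viability.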
Numbers stand for hits; [ ] = another dose, or the depositor's remark. Sampled rows, rich in hits. Any-hit rate of the full collection: about 6.2%. Calls come from the whole dose curve; as a rule, active = well fitted curve in the direction sought with a large enough effect; inconclusive = small, poorly fitted or top-dose-only effect, or another doubt; inactive = no such curve, though single readings can be large; an effect the other way counts as inactive or inconclusive.

For Cc1cc(C(F)F)n2nc(C(=O)Nc3cc(Cl)ccc3C)nc2n1 the results were KB-3-1 cytotox inactive, KB-V1 MDR tox inactive, ATXN viability inactive and ATXN2 expr inh inactive.
For CCCCN(CCCC)CCNC(=O)Cn1nc(C)n2c(cc3sccc32)c1=O the results were KB-3-1 cytotox inactive and KB-V1 MDR tox inactive.
`COc1ccc(CNCCc2ccc(Cl)cc2)cc1OCc1ccccc1` gave KB-3-1 cytotox inconclusive, HT1080 IDH1KD tx inconclusive, KB-V1 MDR tox inactive, ATXN viability inconclusive, HT1080-NT tox inconclusive and ATXN2 expr inh inactive[11.3 µM].
Screening CCOC(=O)c1[nH]c(C)c(C(=O)Nc2ccc(C)c(C)c2)c1C returned KB-3-1 cytotox inconclusive, HT1080 IDH1KD tx inactive, KB-V1 MDR tox inconclusive, ATXN viability inactive, HT1080-NT tox inactive and ATXN2 expr inh inactive.
`COc1cccc(CN2CCC(n3cc(C(=O)NC4CCCC4)nn3)CC2)c1O` gave ATXN viability inactive.
For O=[N+]([O-])c1ccc(Nc2ccccc2)c2nonc12 the results were KB-3-1 cytotox inactive, HT1080 IDH1KD tx inactive, KB-V1 MDR tox inactive and HT1080-NT tox inactive.
For COc1ccc(CNC(=O)C2=C(C)C(=O)OC23CCCCC3)cc1OC the results were KB-3-1 cytotox inactive, KB-V1 MDR tox inactive, ATXN viability inactive and ATXN2 expr inh inactive.
Screening O=C(Nc1cccc(-c2nc3ccccc3[nH]2)c1)c1cccc(NC(=O)c2ccco2)c1 returned KB-3-1 cytotox inconclusive, HT1080 IDH1KD tx inconclusive, KB-V1 MDR tox inactive, ATXN viability 31.6µM, HT1080-NT tox inconclusive and ATXN2 expr inh inconclusive.
`CCOC(=O)c1c(CC(C)C)csc1NC=O` gave KB-3-1 cytotox 16µM, HT1080 IDH1KD tx inactive, KB-V1 MDR tox 4.6µM, ATXN viability inactive, HT1080-NT tox inactive and ATXN2 expr inh inactive.
Screening Cn1c(=O)c2c(-c3ccccc3)n(-c3cccc(C#N)c3)cc2n(C)c1=O returned KB-3-1 cytotox inactive and KB-V1 MDR tox inactive.
For CC1(C)N=C(N)N=C(N)N1c1ccccc1 the results were KB-3-1 cytotox inconclusive, HT1080 IDH1KD tx 1.6µM, KB-V1 MDR tox inconclusive, ATXN viability inactive, HT1080-NT tox 3.7µM and ATXN2 expr inh inactive.
COc1ccc(Nc2ncnc3c2cnn3Cc2ccccc2)cc1OC was read as KB-3-1 cytotox inactive, HT1080 IDH1KD tx inconclusive, KB-V1 MDR tox 18µM, ATXN viability inactive, HT1080-NT tox inconclusive and ATXN2 expr inh inconclusive.
CNc1nc(Nc2ccc(C)cc2C)c2sccc2n1 was read as KB-3-1 cytotox 18.4µM, HT1080 IDH1KD tx inconclusive, KB-V1 MDR tox 14.6µM, ATXN viability inactive, HT1080-NT tox inconclusive and ATXN2 expr inh inactive.
Screening Cc1cc(=O)oc2cc(O)cc(O)c12 returned KB-3-1 cytotox inconclusive, HT1080 IDH1KD tx 1.64µM, KB-V1 MDR tox inactive, ATXN viability inconclusive, HT1080-NT tox inactive and ATXN2 expr inh inactive.
`O=C(N/N=C/c1ccc(OC(=O)c2ccc(Br)cc2)cc1)c1ccncc1` gave KB-3-1 cytotox inactive, HT1080 IDH1KD tx inactive, KB-V1 MDR tox inactive, ATXN viability inconclusive, HT1080-NT tox inactive and ATXN2 expr inh inactive.
For C[C@@]12CCC3[C@@](CC[C@@H]4[C@](C)(C(=O)O)CCC[C@@]34C)(C[C@H]1O)C2 (some centres undefined) the results were KB-3-1 cytotox inactive, HT1080 IDH1KD tx inactive, KB-V1 MDR tox inactive, ATXN viability inactive and HT1080-NT tox inactive.
Screening Cc1cccc(NC(=O)CSc2nc3c(oc4ccccc43)c(=O)n2-c2ccccc2)c1 returned KB-3-1 cytotox inconclusive, HT1080 IDH1KD tx inactive, KB-V1 MDR tox inconclusive, ATXN viability inactive, HT1080-NT tox inactive and ATXN2 expr inh inactive.
COc1ccccc1CN1CCC2(CC1)c1ccccc1[C@@H](NC(=O)c1ccco1)[C@@H]2OC was read as ATXN viability inactive.
COc1ccc(-c2ccc3ncnc(NCc4nc(C)cs4)c3c2)cc1OC was read as KB-3-1 cytotox inactive and KB-V1 MDR tox inconclusive.
For C=CCn1c2ccccc2c2nnc(SCC(=O)OC)nc21 the results were KB-3-1 cytotox inactive, HT1080 IDH1KD tx inactive, KB-V1 MDR tox inactive, ATXN viability inactive and HT1080-NT tox inactive.
For COc1ccc(NC(=O)c2c(NCc3ccc(C)o3)sc3c2CCC(C)C3)cc1 (centres undefined) the results were KB-3-1 cytotox inactive, KB-V1 MDR tox inactive, ATXN viability inconclusive and ATXN2 expr inh inconclusive.
Screening N#CCCN(Cc1cccnc1)S(=O)(=O)c1ccc2ccccc2c1 returned KB-3-1 cytotox inactive, HT1080 IDH1KD tx inactive, KB-V1 MDR tox 23µM, ATXN viability inconclusive, HT1080-NT tox inactive and ATXN2 expr inh inactive.
OCc1cnc(SCc2cccc(F)c2)n1Cc1ccc(F)cc1 was read as KB-3-1 cytotox inactive, KB-V1 MDR tox inactive, ATXN viability inactive and ATXN2 expr inh inactive.
`N=c1c2c(n(Cc3cccc(Cl)c3)c3c1CCC3)CCCC2` gave KB-3-1 cytotox inconclusive, HT1080 IDH1KD tx 10µM, KB-V1 MDR tox inactive, ATXN viability inactive, HT1080-NT tox 6.31µM and ATXN2 expr inh inconclusive.
For Cc1ccc(C)c(N(CC(=O)N/N=C/c2ccc(-c3ccc([N+](=O)[O-])cc3)o2)S(=O)(=O)c2ccccc2)c1 the results were KB-3-1 cytotox inactive, HT1080 IDH1KD tx inactive, KB-V1 MDR tox inactive, ATXN viability inactive, HT1080-NT tox inactive and ATXN2 expr inh inactive.
`CCOC(=O)c1c(C)n(C)c2ccc(O)c(CN(C)C)c12` gave KB-3-1 cytotox inconclusive, HT1080 IDH1KD tx inactive, KB-V1 MDR tox inactive, ATXN viability inactive, HT1080-NT tox inactive and ATXN2 expr inh inconclusive.
Cc1ccc(Cn2c(CN3CCC(C(=O)NCc4ccccc4C)CC3)cc3ccccc32)cc1 was read as KB-3-1 cytotox inactive, KB-V1 MDR tox inactive, ATXN viability inactive and ATXN2 expr inh inactive.
`COc1ccc(CNC(=O)C2CCN(Cc3nc(-c4ccc(OC)c(OC)c4)oc3C)CC2)cc1` gave KB-3-1 cytotox inactive, KB-V1 MDR tox inactive, ATXN viability inactive and ATXN2 expr inh inactive.
For COc1ccc(-c2ccc(CCC(=O)O)n2-c2cc(OC)ccc2OC)cc1 the results were KB-3-1 cytotox inconclusive, HT1080 IDH1KD tx inconclusive, KB-V1 MDR tox inconclusive, ATXN viability inactive and HT1080-NT tox 23µM.
COc1cc(-c2oc3ccc(C)cc3c(=O)c2O)cc(OC)c1OC was read as KB-3-1 cytotox inconclusive, KB-V1 MDR tox 23µM and ATXN2 expr inh inconclusive.
For Cc1cc2nc(/C=C/c3cccnc3)[nH]c2cc1C the results were KB-3-1 cytotox 1.16µM, HT1080 IDH1KD tx 0.581µM, KB-V1 MDR tox 0.259µM, ATXN viability inactive and HT1080-NT tox 0.517µM.
